# PubChem BioAssay (NCATS)
# Records with an inconclusive call do not appear. Entries that show only a call come without a potency. Calls of active or inactive are those of the source. Calls come from the whole dose curve; as a rule, active = well fitted inhibition curve with a large enough effect; inconclusive = small, poorly fitted or top-dose-only effect; inactive = no such curve, though single readings can be large or run the other way.
# Experiment: Primary qHTS for inhibitors of La Crosse Virus (LACV) - induced cell death in SH-SY5Y cells (AID 1508616)
# Settings: SH-SY5Y LACV cytopathicity rescue, ATP luminescence, 6 d; series mostly up to 9.63 µM
# From the text: Assay Provider: Karin Peterson Ph.D.
# National Institute of Allergy and Infection Diseases, National Institute of Health
# La Crosse Virus (LACV) is a California serogroup mosquito-borne arbovirus, family Peribunyaviridae, which is an endemic pathogen in North America and can induce a rare, life-threatening neurological disease in children. LACV was first isolated in the early 1960s, from a summer "rural encephalitis" case in La Crosse, Wisconsin, USA. Since then, LACV encephalitis cases have been found in more than twenty states, with most cases in the Mississippi and Ohio River basins. The life cycle of LACV is maintained between the vector, the eastern tree-hole mosquito Aedes triseriatus, and vertebrate hosts including eastern gray squirrels (Sciurus carolinensis) and chipmunks (Tamiasstriatus grinseus). […] Most LACV infections in humans are asymptomatic or induce mild clinical symptoms of fever, headache, lethargy and vomiting. However, in some cases LACV can cause severe neuroinvasive disease, including encephalitis, meningitis, and meningoencephalitis, requiring hospitalization. To date, there is neither a licensed vaccine nor a Food and Drug Administration (FDA) approved antiviral therapy available to prevent or treat LACV encephalitis. The primary treatment for viral encephalitis is palliative care due to the lack of therapeutics. In the current study, we conducted a screen of 4,096 FDA approved and bioactive small molecules against LACV, by screening for rescue of LACV-induced cell death in SH-SY5Y cells.
# LACV-induced cytopathicity assay
# SEQUENCE No. (1,2, 3, etc.); […] (e.g., Cells, Incubation, Reagent, etc.); VALUE and DESCRIPTION.
# 1. Reagent; 2 uL; Cell solution.
# 3. Compounds; 23nL; Compound library
# 4. Reagent; 12 uL; LACV virus
# 6. Reagent; 24 uL; ATPLite (PerkinElmer)
# 7. Time; 5 min; Room temperature
# 8. Detection; Luminescence; View
# NOTES (numbers refer to sequence above)
# 1. Seed 6000 SH-SY5Y cells (ATCC CRL-2266) in 2 microL/well media (DMEM/F12 10% FBS, 1x L-Glutamine, 1x Pyruvate, 1x NEAA, 1x Pen/Strep) in 384-well assay plates (tissue culture treated, white, solid bottom).
# 2. Incubate at 37 degrees C with 5% CO2 for 24 hr.
# 3. Dispense 23 nL/well compounds in DMSO via pin transfer.
# 4. Dispense 12 microL/well of LACV (LACV/human/1978) in media at 0.01 MOI.
# 5. Incubate at for 6 days at 37C 5% CO2
# 6. Dispense 24 microL/well of ATPLite 1step Luminescence assay system (PerkinElmer).
# 7. Incubate for 5 min at room temperature.
# 8. Read luminescence signal (Viewlux plate reader, PerkinElmer). Data was normalized with DMSO control wells containing LACV as 0%, and DMSO control wells without virus as 100%.
# Potency is the fitted concentration of half-maximal effect.
row,SMILES,Potency
1,O=C(CS)Nc1ccccc1,inactive
2,Cc1cc(NC2CCCCC2)nc(-n2nc(C)cc2C)n1,inactive
3,Oc1cc(O)cc(/C=C/c2ccc(O)c(O)c2)c1,3.16 µM (active)
4,CCCCCC(O)c1cccc(OCc2ccc3ccccc3n2)c1 (stereo not given),inactive
5,N#C/C(=C\c1c[nH]c2ccccc12)C(=O)c1ccc(O)c(O)c1,inactive
6,C=CCCCCCCCCC(=O)O,inactive
7,O=c1[nH]c2cc(C(F)(F)F)ccc2n1-c1cc(C(F)(F)F)ccc1O,inactive
8,O=C(O)CC1CCCc2ccccc2C1O (stereo not given),inactive
9,NC(=O)C(=O)O,inactive
10,CCCCCCCCCCCCOCCO,inactive
11,O=[N+]([O-])c1ccc(CSc2ncnc3c2ncn3[C@@H]2O[C@H](CO)[C@@H](O)[C@H]2O)cc1,inactive
12,CSc1nc(N)c2ncn([C@@H]3O[C@H](COP(=O)(O)OP(=O)(O)OP(=O)(O)O)[C@@H](O)[C@H]3O)c2n1,inactive
13,C[N+](C)(CCCCCC[N+](C)(C)CCCN1C(=O)c2cccc3cccc(c23)C1=O)CCCN1C(=O)c2cccc3cccc(c23)C1=O,inactive
14,C#CC1(O)CC[C@H]2[C@@H]3CCC4=CCCC[C@@H]4[C@H]3CC[C@@]21C (stereo not given in full),inactive
15,CN(C)c1ccc(N=NS(=O)(=O)O)cc1,inactive
16,CN(C)C(N)=NCCC[C@H](N)C(=O)O,inactive
17,O=C(O)/C=C\C(=O)O,inactive
18,N=C(N)SCCc1ccc(CCSC(=N)N)cc1,inactive
19,Cc1ccc(C(=O)c2ccc(CC(=O)O)n2C)cc1,inactive
20,CC1(C)CCC=[N+]1[O-],inactive

row,SMILES,Potency
1,O=c1[nH]c2ccccc2n1CCCN1CCN(C(c2ccccc2)c2ccccc2)CC1,inactive
2,COc1ccccc1N1CCN(CCCCNS(=O)(=O)c2cccc3c(N(C)C)cccc23)CC1,inactive
3,Cc1ccc2c(n1)Oc1ccc(C(C)C(=O)OCC(=O)N(C)C)cc1C2 (stereo not given),inactive
4,NC(=S)NCCC[C@H](N)C(=O)O,inactive
5,CC(C(=O)O)c1ccc2c(c1)[nH]c1ccc(Cl)cc12 (stereo not given),inactive
6,N.N.N.N.N.N.N.N.N.N.N.N.N.N.O.O.[Ru+4].[Ru+5].[Ru+5],inactive
7,C=C[C@@H]1CN2CC[C@@H]1C[C@H]2[C@H](O)c1ccnc2ccc(OC)cc12,inactive
8,CO[C@@]1(NC(=O)Cc2cccs2)C(=O)N2C(C(=O)O)=C(COC(N)=O)CS[C@@H]21,inactive
9,CC(C(=O)O)c1ccc(C(=O)c2ccccc2)s1 (stereo not given),inactive
10,CC(=O)c1ccc(OCC(=O)N2CCCCC2)cc1,inactive
11,O=C(O)[C@@H]1C[C@@H](C(=O)O)N1,inactive
12,CC(=O)N[C@H](C(=O)O)C(C)(C)SN=O,inactive
13,O=C(/C=C/c1ccccc1)NCCO,inactive
14,COc1cccc(OC)c1OCCNCC1COc2ccccc2O1 (stereo not given),inactive
15,C[N+]1(C)[C@@H]2CC(OC(=O)[C@H](CO)c3ccccc3)C[C@H]1[C@@H]1O[C@@H]12 (stereo not given in full),inactive
16,NC(N)=NC(=O)c1nc(Cl)c(N2CCCCCC2)nc1N,inactive
17,CN(C)[C@@H]1C(=O)C(C(=O)NCN2CCCC2)=C(O)[C@@]2(O)C(=O)C3=C(O)c4c(O)cccc4[C@@](C)(O)C3C[C@@H]12 (stereo not given in full),inactive
18,Cc1c(C(=O)O)c(O)cc2c1C(=O)c1c(O)c([C@@H]3O[C@H](CO)[C@@H](O)[C@H](O)[C@H]3O)c(O)c(O)c1C2=O,inactive
19,CCCCCCCCCCCCCCCC(=O)OC(C)C,inactive
20,COc1ccnc2c1CCCCC2S(=O)c1nc2ccccc2[nH]1 (stereo not given),inactive
